Screening data (PubChem)
IL1B secr inh: inflammasome signaling inhibition, IL-1 beta readout. THP-1 LPS/ATP IL-1B secretion, AlphaLISA, 16 h; hits give low values. activity change, % at 57.5 µM. 360,000 tested, 4.7% active; in the data active = activity change below about -50%; inconclusive = mostly about -30% to -49%
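THP-1 cells pretreated 1 hr with compounds (up to 57.5 uM final), then stimulated with LPS (250 ng/mL final) plus ATP (1.25 mM final); secreted IL-1B measured by AlphaLISA after 16 hr, decreased signal indicating inhibition.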
DT40 TDP1 no CPT: qHTS for Inhibitors of human tyrosyl-DNA phosphodiesterase 1 (TDP1): qHTS in cells in absence of CPT. DT40 Tdp1-/- hTDP1 cells, no CPT, ATP luminescence, 48 h. Potency, µM (doses to about 46.2 µM), without a hit: top-dose activity change, negative = growth inhibition, most hits filed as inhibitors. 420,000 tested, 15% active. AID 686978, 2013; note: potency is the fitted concentration of half-maximal effect; nearly all actives have a fitted effect of over 55% in size
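Camptothecin absent (DMSO only). Human TDP1-complemented DT40 knockout cells, 400 cells/well, 37 °C for minimum 48 hr; ATP measured via CellTiter-Glo, 30 min dark incubation, luminescence.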
DT40 TDP1 CPT: DT40-hTDP1 cell growth loss with CPT; 420,000 tested, 12% active; chicken DT40 Tdp1-/-;hTDP1 cells + 20 nM CPT, ATP luminescence, 48 h; Potency, µM (titrated, usually from 46.2 µM), without a hit: at the top dose activity change, negative = growth inhibition, hits mostly inhibitors; AID 686979; note: potency is the fitted concentration of half-maximal effect; nearly all actives have a fitted effect of over 55% in size
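Chicken DT40 Tdp1-/- cells stably complemented with human TDP1 were seeded at 400 cells/well in medium containing 20 nM camptothecin, exposed to pin-transferred compounds, and grown at 37 °C for at least 48 hr. Viability was read as ATP luminescence.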
HT1080 IDH1KD tx: HT-1080 IDH1 knockdown cell toxicity (counter line) | HT-1080 IDH1 knockdown viability, ATP luminescence, 48 h | Potency, µM (highest dose often 46.1 µM), for the others: at the highest dose activity, negative = toxicity, actives largely listed as cytotoxic | 360,000 tested, 2% active | AID 686971;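 note: potency is the fitted concentration of half-maximal effect; 0% = DMSO wells and -100% = cell-free medium wells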
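HT-1080-IDH1KD cells (IDH1 knocked down), 750/well in RPMI with 5% FBS, treated with compound 48 h at 37 degrees C. Viability by CellTiter-Glo luminescence, normalised to DMSO and no-cell wells; concentration-response curves classed.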
HT1080-NT tox: kills 2HG-producing HT-1080-NT fibrosarcoma cells; HT-1080-NT fibrosarcoma viability, CellTiter-Glo ATP luminescence, 48 h; Potency, µM (doses to about 46.1 µM), for the others: at the highest dose activity, negative = less viability, most hits filed as cytotoxic; 360,000 tested, 1.6% active;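 note: NT is the 2HG producing partner of a matched IDH1 knockdown line; potency is the fitted concentration of half-maximal effect; 0% = DMSO-treated cells and -100% = media-only wells without cells; nearly all actives have a fitted effect of over 55% in size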
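Luminescent CellTiter-Glo readout after 48 hours of compound exposure at 37 degrees C defined viability of HT-1080-NT cells. Activity was normalized to DMSO wells and cell-free media wells; concentration-response curves were fitted and assigned curve classes.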
The depositor's hits bear a star; i = inactive; ? = inconclusive; . = not tested or not shown. An excerpt weighted towards active compounds, which were near 19% of everything screened. Unless noted, calls come from the whole dose curve; as a rule, active = well fitted curve in the direction sought with a large enough effect; inconclusive = small, poorly fitted or top-dose-only effect, or another doubt; inactive = no such curve, though single readings can be large; an effect the other way counts as inactive or inconclusive. Unless noted, % is set by controls: 0 for no effect and ±100 for the full control effect.

SMILES	IL1B secr inh	DT40 TDP1 no CPT	DT40 TDP1 CPT	HT1080 IDH1KD tx	HT1080-NT tox
Cc1ccc(C(=O)N/C(=C\c2ccc(-c3cccc([N+](=O)[O-])c3)o2)C(=O)NC(C)(C)C)cc1	-7	16µM*	15µM*	-9%	-1%
CC(=O)NCCNc1nc(NCc2ccccc2)nc2ccsc12	89	?	?	3%	-16%
COc1cc(NC(C)=O)ccc1NC(=O)c1cc2ccccc2o1	-4	?	?	7%	11%
OC(COCc1ccc(Cl)cc1)CN1CCCCC1 (stereo not given)	-3	-1%	5%	-1%	-3%
Cc1ccc(C(=O)c2ccc(C)cc2)cc1	-25	-23%	?	25%	21%
Cc1ccc(N(C(=O)c2ccccc2Cl)C2=NC(C)CS2)c(C)c1 (stereo not given)	41	18µM*	?	-17%	-23%
OC1(c2ccc(F)cc2)CSC(=Nc2cccnc2)N1Cc1ccco1 (stereo not given)	-5	?	?	-18%	-6%
Cc1ccc(NC(=O)CSc2cn(CC(=O)N3CCOCC3)c3ccccc23)cc1Cl	.	21µM*	21µM*	.	.
CCOc1ccc(NC(=O)N2CCC(CN3CCCCCC3)CC2)cc1	.	?	18µM*	.	.
COc1ccccc1CNS(=O)(=O)c1c(C(=O)N2CCC(C)CC2)c(C)n(C)c1C	.	-23%	-10%	.	.
C=CCNC(=O)CSc1nnc(-c2cccc(S(=O)(=O)N3CCOCC3)c2)o1	-11	-2%	6%	5%	3%
CCCn1c(CN2CCN(C(=O)OCC)CC2)nc2cc(NC(C)=O)ccc21	-3	16µM*	?	-5%	-2%
Cc1ccc(CCNc2ncnc3onc(-c4ccc(Cl)cc4)c23)cc1	.	26µM*	?	.	.
COc1ccc(CN(Cc2ccccc2)C(=O)c2ccco2)cc1COc1ccc(NC(C)=O)cc1	.	?	?	-26%	-24%
Cc1ccc(/C=N/NC(=O)c2cc(C3CC3)nc3ccccc23)o1	59	3.7µM*	4.1µM*	5.8µM*	?
CCOc1ccc(C(=O)NC(=S)Nc2ccc(NC(=O)CC)cc2)cc1[N+](=O)[O-]	0	-22%	-14%	7%	6%
CCOc1ccc(CCNC(=O)c2ccc3[nH]c(C)c(C)c3c2)cc1	.	21µM*	?	.	.
COc1ccc(Br)cc1-c1nc(CCl)cs1	-3	15µM*	13µM*	10%	3%
Cc1ccc(CC(=O)Nc2ccc([N+](=O)[O-])cc2C)cc1	-57*	-4%	-15%	6%	8%
COc1cccc(C(O)c2ncc(-c3ccccc3OC)[nH]2)c1 (stereo not given)	-7	-25%	-29%	2%	-2%
C/C(=N\OCC(=O)Nc1ccc(OC(F)(F)F)cc1)c1ccc2c(c1)OCCO2	-69*	?	-2%	-1%	10%
O=C(NCC(c1cccnc1)N1CCN(c2ccccc2F)CC1)OCc1ccccc1 (stereo not given)	-18	18µM*	?	?	-2%
COc1ccc(C2Nc3ccccc3C(=O)N2c2cccc3ccccc23)cc1COc1c(C)cccc1C (stereo not given)	.	2.8µM*	3.2µM*	.	.
CCc1nnc(NC(=O)C2(C)COC(c3ccc(OC)cc3)OC2)s1 (stereo not given)	-5	5%	4%	11%	9%
O=C1CCC/C(=N/NC(=O)c2ccc(CN3c4cccc5cccc(c45)S3(=O)=O)cc2)C1	-13	?	-7%	3%	9%
SMILES	IL1B secr inh	DT40 TDP1 no CPT	DT40 TDP1 CPT	HT1080 IDH1KD tx	HT1080-NT tox
CC(Oc1ccccc1)C(=O)N1CCN=C1SCc1ccccc1 (stereo not given)	?	-3%	-13%	19%	-4%
CCOc1ccc(N2C(=O)C3ON(C)C(c4ccc([N+](=O)[O-])cc4)C3C2=O)cc1 (stereo not given)	60	-7%	-11%	4%	6%
FC(F)Oc1ccc(-c2csc(=Nc3cccnc3)n2CC2CCCO2)cc1 (stereo not given)	-3	13µM*	15µM*	-25%	-4%
CNc1nc(-c2c(C)noc2C)nc2ccccc12	.	-1%	2%	.	.
CCOc1ccc2nc(NC(=O)CS(=O)(=O)c3ccccc3)sc2c1	0	?	-9%	-21%	-15%
CCOC(=O)C1=C(O)c2ccccc2C(=O)/C1=C\c1ccc(CC)cc1	?	21µM*	21µM*	8.9µM*	11µM*
O=C1c2cc(F)ccc2OC2(CCNCC2)C12CC(c1ccccc1)=NO2 (stereo not given)	-53*	?	15µM*	-2%	4%
Cc1ccc2ccc(C(Nc3ccccc3)c3ccc(F)cc3)c(O)c2n1 (stereo not given)	71	5.8µM*	9.2µM*	?	?
COc1ccccc1CNC(=O)Cn1nc(C)c([N+](=O)[O-])c1C	18	-13%	-6%	1%	-3%
CCOc1ccc(C(=O)Nc2cc(NC(=O)c3ccc(OCC)c(Cl)c3)cc(C(=O)O)c2)cc1Cl	22	-17%	2.1µM*	15%	1%
COc1ccc(S(=O)(=O)Nc2ccccc2Cl)cc1NC(C)=O	7	-27%	-4%	-4%	-10%
